Screening results as filed in PubChem.
Only some compounds are listed: those with a hit (about 3.3% of all), similar ones and a draw of the others.
Vaccinia mCherry: vaccinia inhibition (mCherry reporter); Vaccinia virus mCherry reporter infection, fluorescence; Potency, µM (series often up to 36.5 µM), usual class: inhibitors; hit rate 0.63% among 310,000; AID 720579; calls by dose curve; tested in A549 cells; note: nearly all actives have a fitted effect of over 35% in size
VACV Venus inh: vaccinia inhibition (Venus reporter). Vaccinia virus Venus reporter expression, fluorescence. AID 720580. hit rate 0.46% among 330,000. Potency, µM (highest dose often 36.5 µM), usual class: inhibitors; calls by dose curve; tested in A549 cells; note: nearly all actives have a fitted effect of over 30% in size
HCV inhibitor: HCV inhibition; Potency, µM (top dose mostly 41.8 µM), actives largely listed as inhibitors; Huh7.5.1 HCVcc-Cre infection, luciferase reporter, 44 h; hit rate 3.4% among 340,000; active = well fitted inhibition curve with a large enough effect; inconclusive = small, poorly fitted or top-dose-only effect, or another doubt; inactive = no such curve, though single readings can be large or run the other way
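1,000 cells/well; 4 h culture; + compound; + HCVcc-Cre (~0.5 moi); 44 h; luciferase substrate, RT 15 min; read 15 sec.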
A number is an active result; - = inactive; ? = inconclusive; . = not tested or not shown; [ ] = dose if it differs, or a comment.

SMILES | Vaccinia mCherry | VACV Venus inh | HCV inhibitor
O=c1c2ccccc2nc2n1CCCCC2 | - | - | -
CCN(CC)C(=O)c1sc(NC(=O)C(C)C)c(C#N)c1C | - | - | -
O=C(Nc1cccc2cccnc12)c1cccc([N+](=O)[O-])c1 | . | . | -
COc1ccc(NC(=O)c2cc(Cl)ccc2NC(=O)c2ccco2)c(OC)c1 | - | - | -
COc1ccc(CCNS(=O)(=O)c2ccc(-n3cnnn3)cc2)cc1OC | - | - | -
Cc1ccc(OCC(=O)N/N=C\c2c(C)n(C)c3ccccc23)c([N+](=O)[O-])c1 | . | . | 16µM
Cc1ccn2c(Nc3ccc4c(c3)OCCO4)c(-c3cccs3)nc2c1 | - | - | .
Cc1ccccc1NC(=O)CSc1nc(COc2ccccc2)nc2ccccc12 | - | - | -
O=C(/C=C/c1ccc(F)cc1)NC(=S)NNC(=O)c1cnccn1 | - | - | ?
N=c1c2ccccc2nc2n1CCCCCCCCCCC2 | -[7.34 µM] | -[7.34 µM] | 13µM
Cc1ccc(CN2CC(=O)N3[C@H]4c5cc(C)ccc5OC[C@@H]4[C@H](c4ccccc4)[C@]3(C)C2=O)cc1 | - | - | ?
CC(C)(C)C1CCC(=NOC(=O)c2ccc(F)cc2)CC1 (stereo not drawn) | - | - | -
Cc1cc(C)cc(OCC(=O)OCC(=O)Nc2c(C)n(C)n(-c3ccccc3)c2=O)c1 | - | - | 1µM
COc1ccc(N/C(N)=N/c2nc(C)cc(C)n2)cc1 | - | - | .
COc1ccc(Cn2c(SCc3ccc(C(=O)NC4CCCC4)cc3)nc3cccnc32)cc1 | - | - | .
CCN(CC)c1ccc(C(=O)Nc2cccc(F)c2)cc1 | . | ? | 10µM
CCOC(=O)c1cccc(Nc2ncnc3ccc(C)cc23)c1 | . | ? | 25µM
CCCCCCCCCC[n+]1ccc(/C=C/c2c(C)[nH]c3ccccc23)cc1 | ? | - | .
Cc1ccc(S(=O)(=O)CCSC(=N)N)cc1 | ? | ? | 10µM
NC(=O)CC(NC(=O)Cc1ccc(Br)cc1)c1ccc(NCc2ccc(F)cc2)c([N+](=O)[O-])c1 (stereo not drawn) | - | - | 11µM
OCCCNCc1cc2cc3c(cc2nc1N1CCN(c2cccc(Cl)c2)CC1)OCO3 | - | - | .
O=C(NCC1CC1)c1ccc2nc(-c3ccoc3)c(-c3ccoc3)nc2c1 | - | - | .
Cc1ccccc1C(=O)NCC(=O)OC(C)C(=O)Nc1cccc(S(=O)(=O)N2CCOCC2)c1 (stereo not drawn) | - | - | -
COc1ccc(Br)cc1CNC(=O)c1ccc2nc(C(C)C)oc2c1 | - | - | .
CCC1(C2CCN(C(=O)c3cc(C)cc(C)c3)CC2)NC(=O)N(CCc2scnc2C)C1=O (stereo not drawn) | - | - | .
SMILES | Vaccinia mCherry | VACV Venus inh | HCV inhibitor
Cc1cc(C)n(-c2nc(SCCN(C)C)c3c4c(sc3n2)COC(C)(C)C4)n1 | . | . | 7.94µM
Fc1ccccc1OCCCCCCN1CCCC1 | . | . | 7.94µM
CC(C)N1CCc2c(sc(NC(=O)c3nc4ccccc4s3)c2C(N)=O)C1 | - | - | ?
Cc1ccc(C)c(NC(=O)CCCCCN2C(=O)[C@@H]3Cc4ccccc4CN3C2=O)c1 | - | - | -
Oc1ccc(Cl)cc1C1C=C(c2ccc3c(c2)OCO3)NC(c2ccc(C(F)(F)F)cc2)N1 (stereo not drawn) | - | - | .
O=C(/C=C/c1ccccc1Cl)c1ccccc(=O)c1O | 10µM | ? | ?
CCOC(=O)c1ccc(-c2c(-c3ccc4c(c3)OCO4)noc2C)cc1F | ? | - | ?
Cc1ccccc1OCC(O)Cn1c2ccccc2c2ccccc21 (stereo not drawn) | - | - | 7.9µM
Cc1cc(C)n(-c2nc3sc4c(c3c3nnc(SC(C)C)n23)CC(C)(C)OC4)n1 | - | - | -
CCN(CC)C(=O)C1=C(C)N(Cc2ccc(F)cc2)C(=O)C(CC(=O)NCCN2CCOCC2)C1 (stereo not drawn) | - | - | .
COc1ccc(NC(=O)NCCCN2CCN(c3ccccc3F)CC2)cc1 | - | - | -
O=C(Nc1cccnc1)c1ccc(-c2cc(Cl)ccc2Cl)o1 | - | - | 11.2µM
COc1ccccc1/C=N/OCc1cc(C(C)=O)ccc1OC | - | - | ?
Cc1ccc(CNC(=O)c2c(Nc3ccccc3C)sc(C(=O)c3ccc(F)cc3)c2N)cc1 | 11µM | ? | .
COC(=O)c1c(NC(=O)c2ccc(S(=O)(=O)N3CCCC(C)C3)cc2)sc2c1CCN(C(C)C)C2 (stereo not drawn) | - | - | .
CCC(C)(C)C(=O)Nc1ncc(S(=O)(=O)c2ccc([N+](=O)[O-])cc2)s1 | ? | ? | -
C=CCOC(=O)/C(=C\c1ccccc1)NC(=O)c1ccc(C)cc1 | - | - | -
CCOc1cc(CNCc2ccncc2)cc(Br)c1OCc1ccccc1F | -[1.46 µM] | ? | 7.9µM
CCOC(=O)c1cnc2c(ccc3ccccc32)c1NCCO | . | ? | 11µM
Cc1sc(NC(=O)c2ccco2)nc1-c1ccccc1 | . | - | 14µM
CCn1c(C)nc2cc(C(=O)n3cc(C(=O)c4cc(F)ccc4O)cn3)ccc21 | . | . | -
CCCCN(C)CCN1C(=O)C2C(C(=O)Nc3ccc(C)cc3)C3C=CC2(O3)C1C(=O)NC1CCCCC1 (stereo not drawn) | - | - | -
CC(=O)c1c(C)n(-c2ccc(Cl)cc2)c2ccc(OC(=O)COc3ccccc3)cc12 | - | - | .
Cc1ccccc1C(=O)N1CCc2c(cnc(C)c2CNC(=O)c2ccc3c(c2)OCO3)C1 | - | - | .
Cc1ccc2nc(-c3ccc(NC(=S)NCC(C)(C)CN(C)C)cc3)sc2c1 | . | . | 2.2µM
SMILES | Vaccinia mCherry | VACV Venus inh | HCV inhibitor
Cc1cc(NC(=O)CSc2nnc(-c3ccccc3)c(-c3ccccc3)n2)no1 | - | - | ?
CCOC(=O)c1ccc(-c2c(-c3ccccc3OC)oc3ccccc23)cc1F | - | - | -
O=C(c1ccc(F)cc1)N1CCC(C(=O)N2CCN(Cc3ccc4c(c3)OCO4)CC2)CC1 | - | - | ?
CCOC1=C2[C@@H](CN(S(=O)(=O)c3ccc(C)cc3)[C@H]2c2ccccc2F)[C@H]2C(=O)NC(=O)[C@H]2C1 | - | - | .
Cc1cc2ccccc2c[n+]1C1CCCCC1 | - | - | .
CN(C)/C=N/C(=S)Nc1ccc(Cl)cc1 | - | - | -
Nc1c(Br)cc(C=O)cc1Br | - | - | .
Cc1ccc2c(/C=C/c3ccc(N(C)C)cc3)c(C)cnc2c1 | - | - | .
Clc1ccc(CCNc2nc3cc(Cl)c(Cl)cc3n3cnnc23)cc1 | - | - | .
C=CCC[C@@H](Cc1ccc(F)cc1)C(=O)OC[C@@H](Cc1c[nH]c2ccccc12)NC(=O)[C@H](CC=C)CC(=O)N[C@H](CO)Cc1ccccc1 | - | 11µM | ?
CCOc1ccc(OCc2ccc(C(=O)NCc3ccncc3)o2)cc1 | - | - | 7.08µM
O=C(Nc1nc(-c2cccs2)cs1)c1cccc(S(=O)(=O)N2CCCCC2)c1 | ? | ? | 11.2µM
CCOc1cc(CNCCSc2nnnn2C)cc(Br)c1OCc1ccccc1F | - | - | ?
CCCCCCN(C(=O)CCl)c1ccccc1 | . | . | 5.01µM
c1ccc(Sc2nc(N3CCCCC3)nc(N3CCCCC3)n2)nc1 | . | . | 10µM
O=C(C=Cc1ccccc1O)c1ccccc1O | - | - | ?
CCOC(=O)c1ccccc1NC(=O)CCOc1ccccc1 | - | - | .
Cc1cc(C(=O)CSc2nnc(-c3ccc4c(c3)OCO4)o2)c(C)n1-c1ccc(F)cc1 | - | - | -
COc1cc(CC(=O)OCC(=O)Nc2sccc2C(N)=O)cc(OC)c1OC | - | - | 10µM
NNC(=O)Cn1c2ccccc2c2ccccc21 | ? | - | -
CN(C)CCCN(C(=O)c1ccc(N2C(=O)CCC2=O)cc1)c1nc2c(F)cccc2s1 | - | - | -
CCCCN(Cc1ccco1)S(=O)(=O)c1csc(C(N)=O)c1 | . | . | -
O=C(CCl)N(c1ccccc1)c1ccccc1 | - | - | 8.91µM
